PubChem BioAssay AID1578 (Sanford-Burnham Center for Chemical Genomics, 2009)
Out of some 290,000 compounds screened, about 3,000 (1%) were called active. The sample as a whole holds a higher share of actives than the screen did. A number with no mark means an inactive call. Rule as the data show it: active = inhibition mostly above about 36% (no sharp cut-off); inactive = mostly below about 34%.

Test: inhibition of NOD1-driven NF-kB reporter – cell-based, luminescence, uHTS, primary screen (AID 1578);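 also: HEK-293T reporter cells stimulated with the NOD1 agonist gamma-tri-DAP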
Conditions: NOD1-driven NF-kB luciferase reporter cells, at 4 µM, stronger effect = higher value

Structure (SMILES) | inhibition
CC1(C)Cc2ccccc2C2=NNC(=O)C2=N1 | 41.8% (active)
Fc1ccc(OCc2nn[nH]n2)c(F)c1 | -9.1%
COc1ccc(S(=O)(=O)N(C)C)cc1NC(=O)[C@H](Cc1ccccc1)N1C(=O)c2ccccc2C1=O | 2%
Cc1cccc(C)c1N1CCN(c2nc(N(C)C)oc(=O)c2C#N)CC1 | 18.2%
Cc1ccc(C(=O)CSc2ncnc3sc4c(c23)CCC(C)C4)cc1 (centres undefined) | -2.7%
Cc1ccc(C)c(OCC(=O)Nc2nc3ccc([N+](=O)[O-])cc3s2)c1 | -16.9%
Oc1c(Br)cc(Br)cc1C=Nc1ccc2[nH]ncc2c1 | 8.5%
CC1CN(CCOc2ccc([N+](=O)[O-])cc2)CC(C)O1 (centres undefined) | -4.4%
CN1CCN(c2nc3ccccc3nc2C(C#N)S(=O)(=O)c2ccccc2)CC1 (centres undefined) | -5.2%
CCC(=O)Nc1sc2c(c1C(N)=O)CCC2 | 0.4%
Cc1nc2ccc(S(=O)(=O)Nc3cccc(-c4nc5cccnc5s4)c3C)cc2s1 | -33.3%
Cc1cc(C(=O)Nc2ccccn2)cs1 | -53.4%
Cc1cc(C)n(CC(=O)NCc2cc(-c3nn(C)c(=O)c4ccccc34)ccc2C)n1 | -14%
CC1CCc2c(sc3ncn(CC(=O)N=Nc4c(O)[nH]c5ccccc45)c(=O)c23)C1 (centres undefined) | 4%
Cc1ccc(NC(=O)C(=O)NCc2ccccn2)cc1 | -47.6%
COc1ccc2c(CC(=O)NCCN3C(=O)S/C(=C\c4cccnc4)C3=O)coc2c1 | 68% (active)
N#C/C(=C(/O)c1ccc(-c2cccc([N+](=O)[O-])c2)o1)c1nc2ccccc2s1 | 101% (active)
NS(=O)(=O)c1ccc(NC(=S)Nc2ccn(Cc3cccc4ccccc34)n2)cc1 | 56.6% (active)
CC1Sc2ccc(S(=O)(=O)N3CCN(c4ccccc4)CC3)cc2NC1=O (centres undefined) | 30.2%
C/C(=N\NC(=O)C1CC1)c1cccs1 | -17.5%
Cc1ccc2[nH]c3c(c2c1)CCCC3NCCO (centres undefined) | -12.6%
COc1ccc(OC)c(-c2cc(C3CCN(c4cc(Cl)nc(N)n4)CC3)[nH]n2)c1 | 56.3% (active)
COC(=O)C1CCN(C(=O)C2CCC(=O)N(CCc3cccc(F)c3)C2)CC1 (centres undefined) | -26.6%
CCN1CCN(C(=S)c2ccc(O)cc2)CC1 | -31%
Cc1cc(C)cc(NC(=O)c2ccc(CSc3nnnn3C)cc2)c1 | -44.7%

Structure (SMILES) | inhibition
CCOc1ccc(C(=O)OCc2nnc(-c3cccs3)o2)cc1OC | -3.4%
O=C(CN1C(=O)/C(=C/c2ccccc2F)Sc2ccccc21)NCC1CCCO1 (centres undefined) | 9.1%
O=C(CN1CC[C@@]2(O)CCCC[C@H]2[C@@H]1c1ccc(F)cc1)NCc1ccco1 | -15%
COc1cc(NC(=O)CN2C(=O)CN(C)C2=O)c(C)cc1[N+](=O)[O-] | -27.7%
CC(Sc1nnc(N)s1)C(=O)Nc1ccc(N2CCOCC2)cc1 (centres undefined) | -20.5%
COc1ccc(-c2cc(C3CCN(c4cc(Cl)nc(N)n4)CC3)[nH]n2)cc1 | 25.9%
CCCSc1nnc(NC(=O)c2nc(SC)ncc2Cl)s1 | -10.4%
Cc1cc(C)c(Nc2cc(S(=O)(=O)O)c(N)c3c2C(=O)c2ccccc2C3=O)c(C)c1 | 69.6% (active)
C(=N\Nc1ccccn1)/c1c[nH]c2ccccc12 | 10.9%
O=C(NCc1cccs1)c1cnc2ccccn2c1=O | -8.1%
COc1ccc2nc(C)cc(N3CC(C)OC(C)C3)c2c1 (centres undefined) | 8.1%
COc1ccc(-n2c(SCC(=O)Nc3cccc(C(=O)O)c3)nnc2-c2ccco2)cc1 | -20.2%
O=C(CN1C(=O)C2CC=CCC2C1=O)NC1CCCCC1 (centres undefined) | -35.5%
NC(=O)C1(N2CCCCC2)CCN(C(=S)Nc2ccc(S(N)(=O)=O)cc2)CC1 | -18.7%
CC(=O)Nc1nc(-c2cccc3ccccc23)cs1 | -32.8%
CSC1=C(C#N)C(=O)NC(c2ccc(Cl)cc2)S1 (centres undefined) | 45% (active)
CCc1ccc2[nH]c(=O)c(CN(CCCN3CCOCC3)C(=O)Nc3ccc(Cl)cc3)cc2c1 | -9.8%
Cc1nn(C)c(Oc2ccccc2)c1CCNS(=O)(=O)c1ccccc1 | 14.8%
COc1cccc2sc(Nc3nnc(-c4cccs4)o3)nc12 | 84.7% (active)
Cc1c(C#N)c(NC(=O)C(C)C)n(Cc2ccccc2)c1C | -2.8%
COc1ccc(/C=N/NC(=O)c2cccnc2)cc1O | 20%
Cc1ccccc1OCc1nc2ccccc2c(=O)n1/N=C/c1ccco1 | 31.5%
CCN1C(=O)/C(=C\N(C(C)=O)c2ccccc2)OC1=S | 55.5% (active)
COc1ccccc1N(CC(=O)Nc1ccccc1C)S(C)(=O)=O | -26.9%
COc1cccc(CNS(=O)(=O)c2ccc3c(c2)CC(C)N3C(=O)C2CC2)c1 (centres undefined) | 11.6%

Structure (SMILES) | inhibition
CCC(CC)=N/N=C/c1c(O)n(CC)c2cc(C3=NNC(=O)CC3)ccc12 | 60.5% (active)
CC(=O)Nc1nc2c(ccc3ccccc32)s1 | -38%
COc1ccc(OCc2cccc(C(=O)O)c2)cc1 | 102% (active)
CCOC(=O)NNC(=O)CCn1c2c(c3ccccc31)CCCC2 | 55.3% (active)
CCCC(=O)NC(C)c1nc2ccccc2n1C(C)C (centres undefined) | -2.5%
COC(=O)c1ccccc1NC(=O)C(C)n1nc(C)c2c(C)n(-c3ccccc3)nc2c1=O (centres undefined) | 7.4%
COc1ccccc1CC(=O)NC1CC1 | -10.2%
CCn1nc(C(=O)OCC(=O)c2cc(C)n(Cc3cccs3)c2C)c2ccccc2c1=O | -15%
CSc1ccc(/C=C/C(=O)OCC(=O)N(C)CCC#N)cc1 | -23%
CCOC(=O)c1c(NC(=O)C(=O)N/N=C/c2ccccc2OC)sc2c1CCCCC2 | 7.6%
COc1ccc(/C=C2\SC(=O)N(CCc3nnc(N)s3)C2=O)cc1 | 1.5%
C#CCNC(=O)C1=C[C@H](c2cn(C(C)=O)c3ccccc23)C[C@H](OCc2ccc(CO)cc2)O1 | 46.1% (active)
Cc1cc(Cl)c(S(=O)(=O)Nc2cc(S(=O)(=O)N3CCOCC3)ccc2F)cc1OCC(N)=O | -11.8%
CCOc1ccc(N=Nc2ccc(O)c3ncccc23)cc1 | 25.7%
COc1ccc(NC(=O)CCn2cc(C)c3ccccc32)cc1 | -5.7%
CC(C)(C)c1cc(CN2CCC(O)CC2)cc(C(C)(C)C)c1O | 36.7%
COc1ccc(/C=N/NC(=O)C2C3CCCCC32C)cc1OC (centres undefined) | 47.1% (active)
Cc1cccc(N2CCN(Cc3nc(-c4ccccc4Cl)oc3C)CC2)n1 | -11.6%
COc1ccccc1CNC(=O)c1cc(C(=O)CC(C)C)c[nH]1 | -11%
COc1ccc(NC(=O)c2ccc(C(=O)c3ccccc3)o2)cc1 | -21.8%
N=C1/C(=C/c2cccs2)C(=O)N=C2SN=C(SCc3ccccc3)N12 | 80.4% (active)
COc1cc(Br)c(CN2CCCN(C)CC2)cc1OC | -24.3%
CC(CC(=O)Nc1ccc(S(=O)(=O)Nc2ncccn2)cc1)c1ccccc1 (centres undefined) | -22.5%
Cc1cc(-c2ccc(C(C)C)c(S(=O)(=O)N3CCN(c4ccccc4)CC3)c2)on1 | 0%
Cc1ccc(NNC(=O)CCc2ccccc2)c(C)c1 | -5%

Structure (SMILES) | inhibition
CC(C)NC(=O)CSc1nc(N)c(-c2ccccc2)c(=O)[nH]1 | 7.6%
CCN1CCN(CCCNC(=O)C2c3ccccc3C(=O)N(C)C2c2ccc(OC)cc2)CC1 (centres undefined) | -21.6%
CCC1Oc2ccc(C)cc2N(CC(=O)N(Cc2cccnc2)Cc2cccc(F)c2)C1=O (centres undefined) | 34.6% (active)
Cc1cc(C)c2nc3nc(C)c(C)cc3c(N)c2c1 | -27.3%
CC(=O)c1cn(CC(=O)Nc2ccccc2F)c2ccccc12 | 14.5%
COCCN=C1NN=C(c2cc(C)n(CC3CCCO3)c2C)CS1 (centres undefined) | 9.1%
CCN=C1NN=C(c2cc(C)n(CCc3ccccc3)c2C)CS1 | -15%
Clc1cncc(Cl)c1N/N=C/c1ccccc1 | -10.5%
COc1ccc(CNC(=O)c2ccc(C(C)(C)C)cc2)cc1 | -24.6%
Cc1oncc1C(=O)N1CCCC(CO)(Cc2ccc(F)cc2F)C1 (centres undefined) | -6.9%
Cc1ccc(NC(=O)c2ccoc2C)cc1C | 112% (active)
Cc1cnc(C)c(N2CCN(Cc3nc(-c4cccc(F)c4F)oc3C)CC2)n1 | -26.1%
CCOC(=O)C1CCN(C(=O)COC(=O)COc2ccc(Cl)cc2)CC1 | -16%
Fc1ccc(Nc2nc(-c3ccncc3)nc3ccccc23)cc1 | 1.1%
O=C(CN1CC(c2ccccc2)CC1=O)Nc1ccc2c(c1)OCO2 (centres undefined) | -14%
CC(=O)Nc1cccc(C(=O)/C=C/c2ccc(F)cc2)c1 | -34.5%
Cc1ccccc1NC(=O)C(=Cc1ccc(C(=O)O)cc1)C(=O)Nc1ccccc1C | 39.4% (active)
CSCCOC(=O)C1=C(C)NC(=O)NC1c1ccc2c(c1)OCO2 (centres undefined) | -24.6%
COc1ccccc1CN(Cc1nc2ccccc2c(=O)[nH]1)S(=O)(=O)c1ccc(C)cc1 | -16.5%
COCCN(C(=O)C(=O)NC1CCCC1)C(C(=O)NC1CCCC1)c1ccccc1F (centres undefined) | -25.2%
CN(C(=O)c1ccccc1C(=O)OCC(=O)NC(=O)NC(C)(C)C)C1CCCCC1 | -11.4%
CC(=O)c1cccc(NC(=O)Nc2ccc3c(c2)OCO3)c1 | -20.8%
COCCn1c(=S)[nH]c2cc(C(=O)N3CCN(c4cccc(Cl)c4)CC3)ccc2c1=O | 13.3%
O=C(CSc1nc2ccccc2s1)NNC(=S)Nc1ccc(Cl)cc1 | -14.3%
